# System: PPARg:RXRa (NR concentration 180 nM, RXRa partner concentration 90 nM)
# Test: PBM binding z-score (relative to random genomic background probes); higher = stronger binding; sequences stand for … in GC…GCGATTGACAGCGTAGAATGAAGG
# In short: (§1)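 Binding z-scores take random background probes as their reference. They come from custom Agilent 4×180K protein-binding microarrays incubated 1 h with ligand-free nuclear receptor dimers, with antibodies against each partner (one per run) detecting binding. Scanned fluorescence was regression-normalized.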
row,Sequence,PBM binding z-score
1,CGTACAGGGTCAGCTAGGCCAGAGTAGGGACGGC,3.14
2,ACCGAAAGGTCGAGGTGAGTATAGAGAAAGGGAA,3.28
3,AATATTAGTTGACTTAGGGCAACCGATACGACGC,1.09
4,ACTAGCAGGCCAAGGGTCACTCCAGATTAGTCCG,7.89
5,ATCTCTAGGTAACAAAGTTCAGTGAATGCCGAAC,2.01
6,TCTAGCAGGCCAGAGGGTCACTTAAGAGGTACGG,1.58
7,TCTTGTAGATCATTAGAGGTTAAGAAAGTGCGCT,-0.111
8,GCTAGTAGTTGAAAGGGCAACCGAATGATTCTCG,4.19
9,GCTCGGAGGACAAGGGCAGAGCTTTGTCCGTAGA,-0.879
10,AGAATGAGGTTAAGATCATGGAAACAGAATACAT,2.5
11,AGTAGCAGGCCAAGTTTGGGTCACTCAAACAAAG,-0.0669
12,TCGAGTAGGTTACCAATGGGGCATTAAGCTTTCT,0.247
13,CCAACTAGGTCACGAAAGGTCAAAGTCGAATGAC,9.92
14,AGAATGAGGTTACCAAAGATCAGGGAAACGCTTG,3
15,ATCGAAAGGACGTGAGGTGAGTATACAGAAAGGC,0.724
16,TCTAGTTGGACACGGAGGTCACACACGACGGGTA,2.46
17,CTACCAAGGTGAACAAGGTCATTGATTACTATTC,2.24
18,CGAACTAGGTCATTGACAGGACAGTGAGTAGTAA,7.21
19,TCTTGTAGATCAACAGGAGGTTATGAAAGATCGA,0.228
20,ACTTACGGGTCATCGAGGTTATAGCACGCGTATA,5.44

row,Sequence,PBM binding z-score
1,GCTATCAGTTGAAAGGGCAACCGAATGATTCTCG,1.65
2,CGAACGAGGGCATGAGTTGATAGCGAATGCCGAT,1.34
3,TAGCCTAGGTCATGCGGGCCAGAATAGTGTCGGC,2.58
4,GCTAGTTGGTCAGTAAAAGGTCACAAACCGGTCG,2.59
5,CCTAGTTGGTCAAGGGCACACACGCTATAGGTAC,1.51
6,ACAGACGGGTGAGTGAAGGTAACTCAGCTGGACG,0.424
7,CCTATTAGTTGACCATAAGGGCAACCTAAGCTCG,0.521
8,GGAACGAGGGCAAGTTGATACCAGAGTTTGATGG,1.31
9,CCTTACAGGTCACTCCAGGTTATAGCATCGGAGT,3.81
10,TTACCAAGGTGAAGGTTGTTGATCCCTCTGTAGA,1.21
11,TCAGATAGGTAAACAGGTGAAAGTCCGTAAGTTA,1.3
12,AGAATGAGGTTGAGATCAGGGAAACAGAATACAT,0.524
13,TCTCGGAGGACACGAAGGTCACAGCTTTCCAGAG,1.64
14,TCTCGGAGGACACGAAGGTCAGATCTTTCCAGAG,0.475
15,AGAACGAGGGCACGCGGAGTTGATAGCAGAGTAG,2.36
16,CCTCAGAGGACAGAAGGTCAGAGCTGTCCGCTTT,0.358
17,TCTCGGAGGACACGAAGGTTAGAGCTTTCCAGAG,-0.0287
18,CGTTCAAGGTCAGAGAGGTCAGTGAATGCCGAGT,4.38
19,CTTGCTAGGTCATGGTCAGCTAATCTACAGTATG,3.05
20,CCTTACGGGTCTCGAGGTTATAGCACGACGAGCG,0.785

# System: PPARg:RXRa 270nM:90nM, anti-RXR (NR concentration 270 nM, RXRa partner concentration 90 nM)
# Test: as above
# In short: as §1
row,Sequence,PBM binding z-score
1,CGTACAGGGTCAGCTAGGCCAGAGTAGGGACGGC,3.3
2,ACCGAAAGGTCGAGGTGAGTATAGAGAAAGGGAA,3.78
3,AATATTAGTTGACTTAGGGCAACCGATACGACGC,0.355
4,ACTAGCAGGCCAAGGGTCACTCCAGATTAGTCCG,7.08
5,ATCTCTAGGTAACAAAGTTCAGTGAATGCCGAAC,3.09
6,TCTAGCAGGCCAGAGGGTCACTTAAGAGGTACGG,2.96
7,TCTTGTAGATCATTAGAGGTTAAGAAAGTGCGCT,1.81
8,GCTAGTAGTTGAAAGGGCAACCGAATGATTCTCG,5.71
9,GCTCGGAGGACAAGGGCAGAGCTTTGTCCGTAGA,-0.532
10,AGAATGAGGTTAAGATCATGGAAACAGAATACAT,2.38
11,AGTAGCAGGCCAAGTTTGGGTCACTCAAACAAAG,0.42
12,TCGAGTAGGTTACCAATGGGGCATTAAGCTTTCT,1.17
13,CCAACTAGGTCACGAAAGGTCAAAGTCGAATGAC,8.01
14,AGAATGAGGTTACCAAAGATCAGGGAAACGCTTG,3.03
15,ATCGAAAGGACGTGAGGTGAGTATACAGAAAGGC,-0.318
16,TCTAGTTGGACACGGAGGTCACACACGACGGGTA,3.05
17,CTACCAAGGTGAACAAGGTCATTGATTACTATTC,2.85
18,CGAACTAGGTCATTGACAGGACAGTGAGTAGTAA,6.03
19,TCTTGTAGATCAACAGGAGGTTATGAAAGATCGA,1.25
20,ACTTACGGGTCATCGAGGTTATAGCACGCGTATA,5.54

row,Sequence,PBM binding z-score
1,GCTATCAGTTGAAAGGGCAACCGAATGATTCTCG,2.77
2,CGAACGAGGGCATGAGTTGATAGCGAATGCCGAT,1.65
3,TAGCCTAGGTCATGCGGGCCAGAATAGTGTCGGC,2.53
4,GCTAGTTGGTCAGTAAAAGGTCACAAACCGGTCG,4.01
5,CCTAGTTGGTCAAGGGCACACACGCTATAGGTAC,1.57
6,ACAGACGGGTGAGTGAAGGTAACTCAGCTGGACG,-0.249
7,CCTATTAGTTGACCATAAGGGCAACCTAAGCTCG,0.842
8,GGAACGAGGGCAAGTTGATACCAGAGTTTGATGG,1.19
9,CCTTACAGGTCACTCCAGGTTATAGCATCGGAGT,3.66
10,TTACCAAGGTGAAGGTTGTTGATCCCTCTGTAGA,2.25
11,TCAGATAGGTAAACAGGTGAAAGTCCGTAAGTTA,2.9
12,AGAATGAGGTTGAGATCAGGGAAACAGAATACAT,0.227
13,TCTCGGAGGACACGAAGGTCACAGCTTTCCAGAG,3.1
14,TCTCGGAGGACACGAAGGTCAGATCTTTCCAGAG,1.77
15,AGAACGAGGGCACGCGGAGTTGATAGCAGAGTAG,1.91
16,CCTCAGAGGACAGAAGGTCAGAGCTGTCCGCTTT,0.634
17,TCTCGGAGGACACGAAGGTTAGAGCTTTCCAGAG,1
18,CGTTCAAGGTCAGAGAGGTCAGTGAATGCCGAGT,4.69
19,CTTGCTAGGTCATGGTCAGCTAATCTACAGTATG,3.54
20,CCTTACGGGTCTCGAGGTTATAGCACGACGAGCG,0.313

# — the supplement of paper PMC6555819
